According to the supplement of paper PMC6522484:
Values joined by “and” are separate entries in the source; they are usually repeats but may differ in a detail not shown here. Identical values can stand only once. ± gives the standard deviation of the averaged measurements.

Key:
DLD1 [1] = test: cell viability (CellTiter-Glo) relative to plate median (fraction of plate median); higher = more viable cells; conditions: 5 µM; treatment time 24 h; reporter: 7TFP
Summary of the method: (§1)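 Normalisation used webcellHTS2 in additive mode without log transformation, scaling each well's luminescence to the plate median. The luminescence was firefly luciferase or CellTiterGlo, read on a Tecan F500 from parallel plates of colorectal cancer cells stably transduced with lentiviral TCF/Wnt firefly luciferase reporters. Those cells had been given library compounds at a final 5 µM for 24 h, and two independent replicates were averaged.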

HCT116 = test: as above; conditions: 5 µM; treatment time 24 h; reporter: TCF4/Wnt
Summary of the method: as §1

SW480 [2] = test: as above; conditions: 5 µM; treatment time 24 h; reporter: 7TFP
Summary of the method: as §1

DLD1 [3] = test: TCF/Wnt firefly luciferase reporter signal relative to plate median (fraction of plate median); higher = higher Wnt reporter signal; conditions: 5 µM; treatment time 24 h; reporter: 7TFP
Summary of the method: as §1

SW480 [4] = test: as above; conditions: 5 µM; treatment time 24 h; reporter: 7TFP
Summary of the method: as §1

Cc1cc(NS(=O)(=O)c2ccc(N)cc2)no1
cell viability (DLD1 [1]): 1.035 ± 0.0071
cell viability (HCT116): 1.15 ± 0.035
cell viability (SW480 [2]): 1.01
TCF/Wnt firefly luciferase reporter signal (DLD1 [3]): 1.09 ± 0.11
TCF/Wnt firefly luciferase reporter signal (SW480 [4]): 0.988 ± 0.032

C[C@H]1C[C@@H]2[C@H]([C@@H](O)C[C@@]3(C)[C@H]2CC[C@]3(O)C(=O)COC(=O)CCC(=O)O)[C@@]2(C)C=CC(=O)C=C12
cell viability (DLD1 [1]): 0.918 ± 0.13
cell viability (HCT116): 1.01 ± 0.018
cell viability (SW480 [2]): 0.921 ± 0.012
TCF/Wnt firefly luciferase reporter signal (DLD1 [3]): 0.964 ± 0.044
TCF/Wnt firefly luciferase reporter signal (SW480 [4]): 0.997 ± 0.061

CN(C)CCCN1c2ccccc2Sc2ccc(Cl)cc21
cell viability (DLD1 [1]): 1.02 ± 0.054
cell viability (HCT116): 0.957 ± 0.047
cell viability (SW480 [2]): 1.09 ± 0.14
TCF/Wnt firefly luciferase reporter signal (DLD1 [3]): 0.928 ± 0.12
TCF/Wnt firefly luciferase reporter signal (SW480 [4]): 0.821 ± 0.13

COc1ccc(C(=O)Oc2ccc(/C=N/NC(N)=O)cc2)cc1 [Anthramycin derivative (C16H15N3O4)]
cell viability (DLD1 [1]): 1.2 ± 0.2
cell viability (HCT116): 0.991 ± 0.07
cell viability (SW480 [2]): 1.02 ± 0.071
TCF/Wnt firefly luciferase reporter signal (DLD1 [3]): 0.938 ± 0.12
TCF/Wnt firefly luciferase reporter signal (SW480 [4]): 1.05 ± 0.028

C[C@@H]1CCC[C@H](C)N1NC(=O)c1ccc(Cl)c(S(N)(=O)=O)c1
cell viability (DLD1 [1]): 1.04 ± 0.068
cell viability (HCT116): 0.9815 ± 0.00071
cell viability (SW480 [2]): 0.96 ± 0.0071
TCF/Wnt firefly luciferase reporter signal (DLD1 [3]): 0.993 ± 0.0099
TCF/Wnt firefly luciferase reporter signal (SW480 [4]): 0.984 ± 0.052

Cc1cccc2c3c(ccc12)C1=C(C(=O)C3=O)[C@@H](C)CO1
cell viability (DLD1 [1]): 0.936 ± 0.1
cell viability (HCT116): 0.825 ± 0.011
cell viability (SW480 [2]): 1.03 ± 0.014
TCF/Wnt firefly luciferase reporter signal (DLD1 [3]): 0.955 ± 0.15
TCF/Wnt firefly luciferase reporter signal (SW480 [4]): 1.08 ± 0.15

N[C@@H](Cc1cc(I)c(Oc2cc(I)c(O)c(I)c2)c(I)c1)C(=O)O
cell viability (DLD1 [1]): 1.01 ± 0.037
cell viability (HCT116): 1.11 ± 0.042
cell viability (SW480 [2]): 0.978 ± 0.018
TCF/Wnt firefly luciferase reporter signal (DLD1 [3]): 1.19 ± 0.057
TCF/Wnt firefly luciferase reporter signal (SW480 [4]): 1.17 ± 0.05

COc1ccc(C(C)=O)c(OC)c1
cell viability (DLD1 [1]): 0.971 ± 0.056
cell viability (HCT116): 0.963 ± 0.15
cell viability (SW480 [2]): 0.9765 ± 0.00071
TCF/Wnt firefly luciferase reporter signal (DLD1 [3]): 0.864 ± 0.044
TCF/Wnt firefly luciferase reporter signal (SW480 [4]): 1.03 ± 0.16

Cc1ncc(C[n+]2csc(CCO)c2C)c(N)n1
cell viability (DLD1 [1]): 0.981 ± 0.041
cell viability (HCT116): 0.978 ± 0.088
cell viability (SW480 [2]): 1.005 ± 0.0071
TCF/Wnt firefly luciferase reporter signal (DLD1 [3]): 0.926 ± 0.011
TCF/Wnt firefly luciferase reporter signal (SW480 [4]): 0.946 ± 0.02

CCCOc1ccc2[nH]c(NC(=O)OC)nc2c1
cell viability (DLD1 [1]): 0.979 ± 0.011
cell viability (HCT116): 1.08 ± 0.2
cell viability (SW480 [2]): 1.13 ± 0.071
TCF/Wnt firefly luciferase reporter signal (DLD1 [3]): 0.959 ± 0.21
TCF/Wnt firefly luciferase reporter signal (SW480 [4]): 0.957 ± 0.035

CCOC(=O)n1ccn(C)c1=S
cell viability (DLD1 [1]): 0.985 ± 0.05
cell viability (HCT116): 1.12
cell viability (SW480 [2]): 1.01 ± 0.035
TCF/Wnt firefly luciferase reporter signal (DLD1 [3]): 0.9725 ± 0.0021
TCF/Wnt firefly luciferase reporter signal (SW480 [4]): 1.04 ± 0.014

COc1cc(OC)c(-c2c(OC)cc(OC)cc2OC)c(OC)c1
cell viability (DLD1 [1]): 1.015 ± 0.0071
cell viability (HCT116): 0.953 ± 0.14
cell viability (SW480 [2]): 1.02 ± 0.014
TCF/Wnt firefly luciferase reporter signal (DLD1 [3]): 0.926 ± 0.018
TCF/Wnt firefly luciferase reporter signal (SW480 [4]): 1.01

C[C@H]1[C@@H](O)O[C@@H]2O[C@@]3(C)CC[C@H]4[C@H](C)CC[C@@H]1[C@@]24OO3
cell viability (DLD1 [1]): 1.05 ± 0.09
cell viability (HCT116): 0.746 ± 0.12
cell viability (SW480 [2]): 1.24 ± 0.05
TCF/Wnt firefly luciferase reporter signal (DLD1 [3]): 0.761 ± 0.2
TCF/Wnt firefly luciferase reporter signal (SW480 [4]): 1.01 ± 0.052

C[C@H](CCC(=O)O)[C@H]1CC[C@H]2[C@@H]3C(=O)C[C@@H]4CC(=O)CC[C@]4(C)[C@H]3CC(=O)[C@]12C
cell viability (DLD1 [1]): 0.956 and 0.954
cell viability (HCT116): 0.911 and 0.941
cell viability (SW480 [2]): 0.912 and 0.967
TCF/Wnt firefly luciferase reporter signal (DLD1 [3]): 0.894 and 1.06
TCF/Wnt firefly luciferase reporter signal (SW480 [4]): 1.05 and 1.15

N[C@@H](Cc1cc(I)c(Oc2ccc(O)c(I)c2)c(I)c1)C(=O)O [LIOTHYRONINE (L- isomer) SODIUM]
cell viability (DLD1 [1]): 0.994 ± 0.093
cell viability (HCT116): 1.04 ± 0.091
cell viability (SW480 [2]): 1.11 ± 0.064
TCF/Wnt firefly luciferase reporter signal (DLD1 [3]): 1.14 ± 0.17
TCF/Wnt firefly luciferase reporter signal (SW480 [4]): 1.055 ± 0.0071

COc1cc(C(=O)NCc2ccc(OCCN(C)C)cc2)cc(OC)c1OC
cell viability (DLD1 [1]): 0.99 ± 0.057
cell viability (HCT116): 1 ± 0.13
cell viability (SW480 [2]): 0.996 ± 0.077
TCF/Wnt firefly luciferase reporter signal (DLD1 [3]): 0.871 ± 0.12
TCF/Wnt firefly luciferase reporter signal (SW480 [4]): 0.851 ± 0.06

NNC(=O)c1ccncc1
cell viability (DLD1 [1]): 0.952 ± 0.018
cell viability (HCT116): 0.959 ± 0.049
cell viability (SW480 [2]): 0.984 ± 0.051
TCF/Wnt firefly luciferase reporter signal (DLD1 [3]): 0.8925 ± 0.00071
TCF/Wnt firefly luciferase reporter signal (SW480 [4]): 1.03 ± 0.028
